About 79,000 compounds went through this panel and 15% of them were active in at least one assay; those are over-represented in the sample as a whole. A number with no mark means an inactive call. Cut-off read from the data, not from the text of the source: active = growth inhibition above about 70%; inactive = the rest. Where a SMILES comes first, the peptide text is derived from it. [ ]: non-standard residue; d: D form. The star is where a group is joined. ξ: configuration not given here. ξF = NC(Cc1ccccc1)C(=O)O; ξL = CC(C)CC(N)C(=O)O; ClAc = O=C(CCl)*

The nature of the first assay: NCI Yeast Anticancer Drug Screen. Data for the rad50 strain (AID 155).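 Note: 0% = growth of vehicle-only cultures of the same strain.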 To be noted: S. cerevisiae rad50 strain growth inhibition; at 50.0 µM; stronger effect = higher value. The procedure, abridged: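 Relative growth inhibition (compound vs vehicle) was measured in yeast with a defined repair-gene alteration.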
On to `CCCCCCCCCCCCCCCc1cc(=S)n(C)c2ccc(C)cc12`, for which the growth inhibition is 25.1%.

On to `CCn1c2[n+](c3ccccc31)CCC2`, for which the growth inhibition is -28.6%.

Regarding `ClCCCC1(CCCCl)OCCO1`, the growth inhibition is -21.3%.

Turning to `CCOc1ccc(NC(=O)C2CCC(C)(C(=O)O)C2(C)C)cc1` (stereo unspecified), the growth inhibition is -3.45%.

In the case of `CCC(C)NCCNCCNC(C)CC` (stereo unspecified), the growth inhibition was -9%.

Consider `CC(=O)NCc1cc(CNC(C)=O)c(C)cc1C`, for which the growth inhibition was -17.5%.

For the compound `CS(=O)(=O)c1ccc(NN)c([N+](=O)[O-])c1` (tested in a mixture with another compound), the growth inhibition is -25.7%.

As to `O=C(NNCN1C(=O)c2ccccc2C1=O)c1ccccc1`, the growth inhibition was -13.8%.

Turning to `OC(c1ccc(F)cc1)(c1cccs1)C1CC1` (stereo unspecified), the growth inhibition is -9.55%.

With `CCOC(=O)CN1C(=O)C(=O)c2ccccc21`, the growth inhibition is 18.9%.

With `CCN(CC#N)c1ccc(Nc2cc(Cl)ccc2Cl)cc1`, the growth inhibition was 8.75%.

On to `C(=N\N=C\c1c[nH]c2ccccc12)/c1c[nH]c2ccccc12`, for which the growth inhibition is -21.6%.

Consider `COc1cccc(CNc2ccc(SC)cc2)c1OC`, for which the growth inhibition was 10.2%.

On to `Oc1cc(Br)ccc1C=Nc1ccc(N2CCCCC2)cc1`, for which the growth inhibition is 25.4%.

Take `COc1ccc(-c2cc(=O)c3c(O)cccc3o2)cc1`: the growth inhibition is 2.65%.

With `O=S(=O)(O)c1ccc(-c2ccccc2)cc1`, the growth inhibition was -0.4%.

`CC(C)CC(NC(=O)CCl)C(=O)NCC(=O)O` (stereo unspecified) (ClAc-[ξL]-Gly-OH): the growth inhibition was 8.05%.

As to `CCOC(=O)c1nc2cc(C)c(C)cc2[nH]c1=O`, the growth inhibition was 5.45%.

As to `CCCCCCCCCOCC(O)COc1ccccc1[N+](=O)[O-]` (stereo unspecified), the growth inhibition is -9.2%.

As for `C(=C/c1ccc(/C=C/c2ccccc2)cc1)/c1ccccc1`, the growth inhibition was -22.1%.

On to `CCCN(CCC)CCC(=O)OCC`, for which the growth inhibition is -18.2%.

As for `O=C(O)/C=C/C(=O)Nc1cc(Cl)ccc1Cl`, the growth inhibition was 9.6%.

As for `Cc1ccc(CNc2ccc(I)cc2)cc1`, the growth inhibition is 37.5%.

For the compound `COc1ccc(CCN2C(=O)CSC2=S)cc1OC`, the growth inhibition is -14%.

Consider `O=[N+]([O-])c1cc([N+](=O)[O-])c2nc3ccccn3c2c1`, for which the growth inhibition is -1.85%.

As to `O=Cc1ccc2c(c1Cl)C(=O)c1ccccc1C2=O`, the growth inhibition is 51%.

For the compound `Cc1ccc(N2C(=O)CC(Sc3ccccc3N)C2=O)cc1Cl` (stereo unspecified), the growth inhibition was -15.5%.

For `Cc1ccc(N2CSC(=S)N(c3ccc(C)cc3)C2)cc1`, the growth inhibition was -10.4%.

For `COc1ccc(C(=O)CC2CCCC(CC(=O)c3ccc(OC)cc3)N2C)cc1` (stereo unspecified), the growth inhibition was 5.4%.

On to `Cc1ccc(NC(=S)NCCO)cc1`, for which the growth inhibition is -25.4%.

Take `CC(C)c1nc(-c2ccccc2)c(-c2ccccc2)[nH]1`: the growth inhibition is 43.2%.

Turning to `O=C(Cc1cccc2ccccc12)N/N=C/c1ccc2c(c1)CCC2`, the growth inhibition is 14.9%.

Turning to `Cc1nc2c(Cl)cc(Cl)c(Cl)c2s1`, the growth inhibition is 9.65%.

As for `CCOC(=O)C(=Cc1c[nH]c2ccc(Br)cc12)C(=O)OCC`, the growth inhibition was -17.5%.

For `NC(Cc1ccccc1)C(=O)NCC(=O)NCC(=O)O` (stereo not drawn) (H-[ξF]-Gly-Gly-OH), the growth inhibition was 13%.

As to `S=C=NC1CCCCCCCCCCC1`, the growth inhibition was 18.9%.

Consider `Cc1cc(Cl)ccc1NCN1C(=O)c2ccccc2C1=O`, for which the growth inhibition is -6.8%.

As to `Cc1ccc(COC(=O)c2cccnc2)cc1`, the growth inhibition is -16.4%.

A short description of the next assay: NCI Yeast Anticancer Drug Screen. Data for the mec2-1 strain (AID 157). The following applies: S. cerevisiae mec2-1 strain, at 50.0 µM, stronger effect = higher value. In a few lines:
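Compounds were applied to mec2-1 yeast cells. Their growth was then compared with that of vehicle-treated cultures to give growth inhibition.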
Turning to `CCCCCCCCCCCCCCCc1cc(=S)n(C)c2ccc(C)cc12`, the growth inhibition was -13.5%.

For the compound `CCn1c2[n+](c3ccccc31)CCC2`, the growth inhibition was -35.2%.

On to `ClCCCC1(CCCCl)OCCO1`, for which the growth inhibition is -25.1%.

For the compound `CCOc1ccc(NC(=O)C2CCC(C)(C(=O)O)C2(C)C)cc1` (stereo unspecified), the growth inhibition is 0.35%.

With `CCC(C)NCCNCCNC(C)CC` (stereo unspecified), the growth inhibition was -11.1%.

Consider `CC(=O)NCc1cc(CNC(C)=O)c(C)cc1C`, for which the growth inhibition was -13.7%.

Take `CS(=O)(=O)c1ccc(NN)c([N+](=O)[O-])c1` (tested in a mixture with another compound): the growth inhibition is -46.8%.

In the case of `O=C(NNCN1C(=O)c2ccccc2C1=O)c1ccccc1`, the growth inhibition was -15.7%.

In the case of `OC(c1ccc(F)cc1)(c1cccs1)C1CC1` (stereo unspecified), the growth inhibition is -4.75%.

Consider `CCOC(=O)CN1C(=O)C(=O)c2ccccc21`, for which the growth inhibition is 5.3%.

For `CCN(CC#N)c1ccc(Nc2cc(Cl)ccc2Cl)cc1`, the growth inhibition was -22.1%.

Consider `C(=N\N=C\c1c[nH]c2ccccc12)/c1c[nH]c2ccccc12`, for which the growth inhibition is -21.9%.

Regarding `COc1cccc(CNc2ccc(SC)cc2)c1OC`, the growth inhibition is 12.9%.

As for `Oc1cc(Br)ccc1C=Nc1ccc(N2CCCCC2)cc1`, the growth inhibition was 10.5%.

As for `COc1ccc(-c2cc(=O)c3c(O)cccc3o2)cc1`, the growth inhibition was -37.1%.

`O=S(=O)(O)c1ccc(-c2ccccc2)cc1`: the growth inhibition was -16.1%.

Consider `CC(C)CC(NC(=O)CCl)C(=O)NCC(=O)O` (stereo unspecified) (ClAc-[ξL]-Gly-OH), for which the growth inhibition was 9.65%.

Take `CCOC(=O)c1nc2cc(C)c(C)cc2[nH]c1=O`: the growth inhibition was -5.4%.

Turning to `CCCCCCCCCOCC(O)COc1ccccc1[N+](=O)[O-]` (stereo unspecified), the growth inhibition is -15.9%.

For `C(=C/c1ccc(/C=C/c2ccccc2)cc1)/c1ccccc1`, the growth inhibition is -13.9%.

As to `CCCN(CCC)CCC(=O)OCC`, the growth inhibition is -29.2%.

As for `O=C(O)/C=C/C(=O)Nc1cc(Cl)ccc1Cl`, the growth inhibition was 12.1%.

Turning to `Cc1ccc(CNc2ccc(I)cc2)cc1`, the growth inhibition was 37.9%.

`COc1ccc(CCN2C(=O)CSC2=S)cc1OC`: the growth inhibition is -17.4%.

Turning to `O=[N+]([O-])c1cc([N+](=O)[O-])c2nc3ccccn3c2c1`, the growth inhibition is -43.9%.

Regarding `O=Cc1ccc2c(c1Cl)C(=O)c1ccccc1C2=O`, the growth inhibition was 43.2%.

Take `Cc1ccc(N2C(=O)CC(Sc3ccccc3N)C2=O)cc1Cl` (stereo unspecified): the growth inhibition was -35.6%.

Turning to `Cc1ccc(N2CSC(=S)N(c3ccc(C)cc3)C2)cc1`, the growth inhibition was -25.9%.

On to `COc1ccc(C(=O)CC2CCCC(CC(=O)c3ccc(OC)cc3)N2C)cc1` (stereo unspecified), for which the growth inhibition was -6.05%.

On to `Cc1ccc(NC(=S)NCCO)cc1`, for which the growth inhibition is -41.8%.

Take `CC(C)c1nc(-c2ccccc2)c(-c2ccccc2)[nH]1`: the growth inhibition was 13.1%.

For the compound `O=C(Cc1cccc2ccccc12)N/N=C/c1ccc2c(c1)CCC2`, the growth inhibition was -13.2%.

`Cc1nc2c(Cl)cc(Cl)c(Cl)c2s1`: the growth inhibition is 5.15%.

Turning to `CCOC(=O)C(=Cc1c[nH]c2ccc(Br)cc12)C(=O)OCC`, the growth inhibition is -22.9%.

With `NC(Cc1ccccc1)C(=O)NCC(=O)NCC(=O)O` (stereo not drawn) (H-[ξF]-Gly-Gly-OH), the growth inhibition is -1.35%.

As to `S=C=NC1CCCCCCCCCCC1`, the growth inhibition was -3.9%.

On to `Cc1cc(Cl)ccc1NCN1C(=O)c2ccccc2C1=O`, for which the growth inhibition is -8.9%.

Take `Cc1ccc(COC(=O)c2cccnc2)cc1`: the growth inhibition was -18.6%.

The values are drawn from PubChem BioAssay (NCI).
